The whole screen tested about 5,500 compounds, of which about 2,000 (36%) were called active. Not shown: some 18% with an inconclusive outcome. No stated cut-off is given here; in the data, active means normalized growth mostly below about 0.91 (no sharp cut-off); inconclusive means no clear call, values can overlap the other calls; inactive means mostly above about 0.92. The list shows a part of the results.
Assay: chemical genetic growth profiling, strain panel (AID 1159580);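 further: tested at 20 µM; growth read once vehicle control cultures reached saturation at 30 °C; 1 = growth at the plate median or of vehicle wells; lower values mean less growth of the strain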
Conditions: growth OD

Measured: normalized growth

CC(C)=CCc1c(O)cc2oc(C)cc(=O)c2c1O
active: S. cerevisiae deletion strains, locus YJR043C, strain POL32, hits give low values 0.847 | S. cerevisiae deletion strains, locus YKR001C, strain vps1, hits give low values 0.723 | S. cerevisiae deletion strains, locus YLR113W, strain HOG1, hits give low values 0.854 | S. cerevisiae deletion strains, locus YLR262C, strain YPT6 (second series), hits give low values 0.781 | S. cerevisiae deletion strains, locus YMR307W, strain GAS1, hits give low values 0.549 | S. cerevisiae deletion strains, locus YOR184W, strain ser1, hits give low values 0.829 | S. cerevisiae deletion strains, strain wtn01, hits give low values 0.891
inactive: S. cerevisiae deletion strains, locus YJR066W, strain TOR1, hits give low values 0.941 | S. cerevisiae deletion strains, locus YJR075W, strain HOC1, hits give low values 1.03 | S. cerevisiae deletion strains, locus YKL009W, strain mrt4, hits give low values 0.974 | S. cerevisiae deletion strains, locus YKL068W, hits give low values 0.982 | S. cerevisiae deletion strains, locus YKL085W, strain MDH1 (second series), hits give low values 0.983 | S. cerevisiae deletion strains, locus YKL085W, strain MDH1, hits give low values 0.983 | S. cerevisiae deletion strains, locus YKL160W, strain elf1, hits give low values 0.963 | S. cerevisiae deletion strains, locus YKL190W, strain CNB1, hits give low values 1 | S. cerevisiae deletion strains, locus YKR026C, strain gcn3, hits give low values 0.977 | S. cerevisiae deletion strains, locus YKR091W, strain srl3, hits give low values 0.98 | S. cerevisiae deletion strains, locus YLL001W, strain dnm1, hits give low values 0.964 | S. cerevisiae deletion strains, locus YLL026W, hits give low values 0.981 | S. cerevisiae deletion strains, locus YLL041C, strain sdh2, hits give low values 0.979 | S. cerevisiae deletion strains, locus YLR027C, strain aat2, hits give low values 0.983 | S. cerevisiae deletion strains, locus YLR039C, strain RIC1, hits give low values 0.834 | S. cerevisiae deletion strains, locus YLR058C, strain SHM2, hits give low values 0.966 | S. cerevisiae deletion strains, locus YLR102C, strain apc9, hits give low values 0.987 | S. cerevisiae deletion strains, locus YLR221C, strain rsa3, hits give low values 0.95 | S. cerevisiae deletion strains, locus YLR258W, strain gsy2, hits give low values 0.97 | S. cerevisiae deletion strains, locus YLR268W, strain sec22, hits give low values 0.939 | S. cerevisiae deletion strains, locus YLR320W, strain mms22, hits give low values 0.961 | S. cerevisiae deletion strains, locus YLR330W, strain CHS5, hits give low values 0.937 | S. cerevisiae deletion strains, locus YLR342W, strain FKS1, hits give low values 0.974 | S. cerevisiae deletion strains, locus YLR357W, strain rsc2, hits give low values 0.913 | S. cerevisiae deletion strains, locus YLR370C, strain arc18, hits give low values 0.996 | S. cerevisiae deletion strains, locus YLR371W, strain rom2, hits give low values 0.957 | S. cerevisiae deletion strains, locus YLR384C, strain iki3, hits give low values 0.976 | S. cerevisiae deletion strains, locus YLR418C, strain cdc73, hits give low values 0.898 | S. cerevisiae deletion strains, locus YML016C, strain PPZ1, hits give low values 0.997 | S. cerevisiae deletion strains, locus YML032C, strain rad52, hits give low values 0.907 | S. cerevisiae deletion strains, locus YML120C, strain ndi1, hits give low values 0.98 | S. cerevisiae deletion strains, locus YML124C, strain tub3, hits give low values 0.985 | S. cerevisiae deletion strains, locus YMR058W, strain fet3, hits give low values 0.946 | S. cerevisiae deletion strains, locus YMR078C, strain ctf18, hits give low values 0.994 | S. cerevisiae deletion strains, locus YMR125W, strain sto1, hits give low values 0.981 | S. cerevisiae deletion strains, locus YMR129W, hits give low values 0.98 | S. cerevisiae deletion strains, locus YMR205C, strain PFK2, hits give low values 0.954 | S. cerevisiae deletion strains, locus YMR223W, strain ubp8, hits give low values 0.931 | S. cerevisiae deletion strains, locus YMR231W, strain pep5, hits give low values 0.981 | S. cerevisiae deletion strains, locus YMR263W, strain SAP30, hits give low values 0.992 | S. cerevisiae deletion strains, locus YNL067W, strain RPL9B, hits give low values 1.01 | S. cerevisiae deletion strains, locus YNL071W, strain lat1, hits give low values 0.975 | S. cerevisiae deletion strains, locus YNL153C, strain GIM3, hits give low values 0.932 | S. cerevisiae deletion strains, locus YNL183C, strain NPR1, hits give low values 0.91 | S. cerevisiae deletion strains, locus YNL209W, strain ssb2, hits give low values 0.996 | S. cerevisiae deletion strains, locus YNL233W, strain BNI4, hits give low values 0.926 | S. cerevisiae deletion strains, locus YNL248C, strain rpa49, hits give low values 0.968 | S. cerevisiae deletion strains, locus YNL250W, strain rad50, hits give low values 0.993 | S. cerevisiae deletion strains, locus YNL271C, strain bni1, hits give low values 0.98 | S. cerevisiae deletion strains, locus YNL298W, strain CLA4, hits give low values 0.954 | S. cerevisiae deletion strains, locus YNL307C, strain MCK1, hits give low values 0.989 | S. cerevisiae deletion strains, locus YNL322C, strain KRE1 (second series), hits give low values 0.964 | S. cerevisiae deletion strains, locus YNR049C, strain mso1, hits give low values 0.964 | S. cerevisiae deletion strains, locus YNR052C, strain pop2, hits give low values 1 | S. cerevisiae deletion strains, locus YOL012C, strain htz1 1.24 | S. cerevisiae deletion strains, locus YOL147C, strain pex11, hits give low values 0.954 | S. cerevisiae deletion strains, locus YOR001W, strain rrp6, hits give low values 0.981 | S. cerevisiae deletion strains, locus YOR061W, strain CKA2, hits give low values 0.955 | S. cerevisiae deletion strains, locus YOR069W, strain VPS5, hits give low values 0.987 | S. cerevisiae deletion strains, locus YOR070C, strain gyp1, hits give low values 0.983 | S. cerevisiae deletion strains, locus YOR080W, strain dia2, hits give low values 1 | S. cerevisiae deletion strains, locus YOR083W, strain WHI5, hits give low values 0.947 | S. cerevisiae deletion strains, locus YOR106W, strain vam3, hits give low values 0.934 | S. cerevisiae deletion strains, locus YOR136W, strain idh2, hits give low values 0.979 | S. cerevisiae deletion strains, locus YOR144C, strain elg1, hits give low values 0.965 | S. cerevisiae deletion strains, locus YOR231W, strain MKK1, hits give low values 0.958 | S. cerevisiae deletion strains, locus YOR265W, strain rbl2, hits give low values 0.971 | S. cerevisiae deletion strains, locus YOR270C, strain vph1, hits give low values 1.08 | S. cerevisiae deletion strains, locus YOR290C, strain snf2, hits give low values 0.939 | S. cerevisiae deletion strains, locus YOR316C, strain cot1, hits give low values 0.997 | S. cerevisiae deletion strains, locus YPL051W, strain arl3, hits give low values 0.952 | S. cerevisiae deletion strains, locus YPL055C, strain LGE1, hits give low values 0.945 | S. cerevisiae deletion strains, locus YPL078C, strain atp4, hits give low values 0.966 | S. cerevisiae deletion strains, locus YPL106C, strain sse1, hits give low values 0.978 | S. cerevisiae deletion strains, locus YPL240C, strain hsp82, hits give low values 0.982 | S. cerevisiae deletion strains, locus YPL256C, strain CLN2, hits give low values 1.01 | S. cerevisiae deletion strains, locus YPR119W, strain clb2, hits give low values 0.995 | S. cerevisiae deletion strains, locus YPR141C, strain kar3, hits give low values 1 | S. cerevisiae deletion strains, locus YPR163C, strain tif3, hits give low values 0.975 | S. cerevisiae deletion strains, locus YPR167C, strain met16, hits give low values 0.956 | S. cerevisiae strains, strain wild type, hits give low values 0.922

Reference: PubChem BioAssay AID1159580 (chemical genetic matrix, 2015)
